In PubChem BioAssay AID1347056 (Sanford-Burnham Center for Chemical Genomics, 2019):
Hit rate of the full screen: of about 360,000 compounds, about 3,600 (1%) were called active.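 The calls were made as follows: active = compounds whose plate-normalised and pattern-corrected inhibition of the luciferase reporter signal at the single screening dose is 50% or more; inactive = the rest.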 The entries come from a sample that favours actives as a whole.

Assay: TROY pathway blockers in reporter cells – Q293 LMP1-TROYcd cells, NF-kB luciferase, uHTS, primary screen (AID 1347056)
Details: 4 h, at 10 µM, hits give high values

| SMILES | inhibition |
| --- | --- |
| Cc1ccc(C(=O)OC(C)CN2CCOCC2)cc1 (stereo not given) | -24.8% (inactive) |
| CC(C)CCN1C(=O)c2ccc(C(=O)Nc3cccc(S(N)(=O)=O)c3)cc2C1=O | 63.2% (active) |
| COc1cccc2cc(C(N)=O)/c(=N\NC(=O)c3ccccc3)oc12 | 73.1% (active) |
| CC(=O)c1cc(NC(=O)c2ccccc2)c(=O)oc1/C=C/N(C)C | 7.35% (inactive) |
| O=[N+]([O-])/C=C/c1ccc2c(ccn2Cc2ccccc2)c1 | 81.4% (active) |
| O=C(COC(=O)C1CC2CCCC(C1)C2=O)NC(=O)c1ccccc1 (stereo not given) | 4.06% (inactive) |
| CCOc1ccc(-c2cc(C(=O)N/N=C/c3ccc(O)cc3)c3ccccc3n2)cc1 | 42.4% (inactive) |
| CC(Nc1nc(C(F)(F)F)nc2ccccc12)c1cccs1 (stereo not given) | 60.8% (active) |
| COc1ccc(N2CCN(CCCNC(=O)C3CCN(S(=O)(=O)N4CCOCC4)CC3)CC2)cc1 | 91.5% (active) |
| O=C(NCc1ccccc1CN1CCCC1)C1CCN(S(=O)(=O)c2ccc(Cl)cc2)CC1 | 4.08% (inactive) |
| O=C(Nc1cc(C(F)(F)F)ccc1Cl)c1cc2nc3c(c(C(F)(F)F)n2n1)CCCC3 | 79% (active) |
| Cc1ccc(OCCCC(=O)NC(C)c2ccccc2)c(C)c1 (stereo not given) | -19.3% (inactive) |
| COc1ccccc1C(=O)NC(=S)NC12CC3CC(CC(C3)C1)C2 | 14.8% (inactive) |
| CN1CCN(c2ccncc2S(=O)(=O)N2CCCC2)CC1 | -13.2% (inactive) |
| CC(=O)Nc1cccc(-c2cc(NC(C)=O)c3ncc(-c4ccccc4)n3c2)c1 | 80.3% (active) |
| N#Cc1cccc(NC(=O)COC(=O)c2ccccc2C(=O)c2ccc(Cl)c([N+](=O)[O-])c2)c1 | 66.1% (active) |
| CCCn1c(C(Cc2ccccc2)NC(=O)COC)nc2ccccc21 (stereo not given) | -16.1% (inactive) |
| O=C(CN(c1ccc2c(c1)OCCO2)S(=O)(=O)c1ccccc1)Nc1ccc2c(c1)OCO2 | -3.48% (inactive) |
| Cc1ccc(CC(=O)Nc2cccc(C#N)c2)cc1 | 5.18% (inactive) |
| COCCNc1nc(NCc2ccc(NC(C)=O)cc2)c2sccc2n1 | 8.19% (inactive) |
| CC(NC(=O)COC(=O)c1ccc(Cl)cc1O)c1ccc(F)cc1 (stereo not given) | 4.75% (inactive) |
| CC(=O)c1cccc(NC(=S)N2CCN(S(C)(=O)=O)CC2)c1 | -9.61% (inactive) |
| CC(=O)c1ccc(-c2cnc3c(NC=O)cc(-c4cccc(NS(C)(=O)=O)c4)cn23)cc1 | 22.6% (inactive) |

| SMILES | inhibition |
| --- | --- |
| N#Cc1c(-c2ccccc2)nc(SCc2cccc(C(F)(F)F)c2)[nH]c1=O | 41.2% (inactive) |
| Cc1cc(C(=O)COC(=O)C2CC2)c(C)n1-c1ccc(F)cc1 | 90.5% (active) |
| CC(=O)Nc1cccc(-c2cc(NC=O)c3ncc(-c4ccc(F)c(Cl)c4)n3c2)c1 | 83.1% (active) |
| Cc1cccc(NC(=O)/C=C/c2ccc3c(c2)OCO3)n1 | -33.1% (inactive) |
| CN1OC[C@@H]2CN(S(=O)(=O)c3cccc4ccccc34)[C@H](c3ccc(N4CCCCC4)cc3)C[C@@H]21 | 14.6% (inactive) |
| Nc1nnc(SCC(=O)NC2CCCc3ccccc32)s1 (stereo not given) | 21% (inactive) |
| CSc1ncnc2c1ncn2CCCNCC1CCCCC1 | 10.9% (inactive) |
| COc1ccc(Nc2ncnc3ccc(Br)cc23)c(OC)c1 | 84.4% (active) |
| O=C(Cc1cccc2ccccc12)NCCC1=CCCCC1 | 80.3% (active) |
| COCc1cc(C)nc(Nc2cc(C)ccc2C)c1C#N | 0.76% (inactive) |
| COc1ccc(C2=NOC(C(=O)NCc3ccco3)C2)cc1OC (stereo not given) | 14.5% (inactive) |
| COCCNC(=O)CN1C(=O)CSc2ncccc21 | -20.5% (inactive) |
| Oc1cccc2ccc(/C=C/c3ccc(Br)s3)nc12 | 45.8% (inactive) |
| CCCCN1C(=S)NC[C@@H]1C(C)CC (stereo not given in full) | -3.76% (inactive) |
| COc1cccc(CNc2nc(NCc3cccs3)nc3ccsc23)c1 | 57.2% (active) |
| CN1CCCN(S(=O)(=O)c2ccc3c(c2)OCCO3)CC1 | -12.9% (inactive) |
| O=C(Nc1ccc(-n2ccnc2P(=O)(O)c2ccccc2)cc1)c1ccccc1Br | -20.5% (inactive) |
| Cc1cccc(NC(=S)NCc2ccc3[nH]c4c(c3c2)CCCC4)c1 | 63.8% (active) |
| COCCCNC(=O)CNC(=S)N(Cc1cc(OC)c(OC)c(OC)c1)C1CCCC1 | 10.9% (inactive) |
| COc1ccccc1CNC(=O)CN1CCC(n2cnc3cc(F)ccc32)CC1 | 2.42% (inactive) |
| CSc1nc(N(C)NC(=O)c2cccc(C)c2)c2ccccc2n1 | 25.9% (inactive) |
| CCOC(=O)C(C)n1nc(-c2ccccc2)c2ccccc2c1=O (stereo not given) | 7.19% (inactive) |
| CC(=O)c1c(C)[nH]c(C(=O)COC(=O)CCOc2ccc(C)cc2)c1C | 17.8% (inactive) |

| SMILES | inhibition |
| --- | --- |
| COc1ccc(/C(N)=N/OC(=O)Cc2ccccc2)cc1 | -56.1% (inactive) |
| Cc1ccc(Cc2c(-c3ccc(Cl)cc3)nc3c4ccccc4ccn23)cc1 | 4.34% (inactive) |
| Cc1ccsc1C(=O)OCC(=O)Nc1cccc(F)c1 | -57.4% (inactive) |
| COc1ccc(CCN2C(=O)c3[nH]nc(-c4ccccc4O)c3C2c2ccc(C)cc2)cc1OC (stereo not given) | 22.8% (inactive) |
| CCN1C(=O)[C@@H]2[C@@H]3CN(S(=O)(=O)c4ccccc4C)[C@@H](c4ccc(Cl)cc4)[C@@H]3C(=O)C[C@@H]2C1=O | 14.4% (inactive) |
| O=C(NCCN1CCOCC1)/C(=C/c1ccc(F)cc1)NC(=O)c1ccccc1 | -11.7% (inactive) |
| COc1cccc(-c2nn(-c3ccccc3)cc2/C=C(\C#N)C(=O)NCCCn2ccnc2)c1 | -24.5% (inactive) |
| Cc1ccc(CSc2nc3[nH]ncc3c(=O)[nH]2)cc1 | -16.1% (inactive) |
| COc1ccc(C(=O)NC(C)CCc2ccccc2)c(OC)c1 (stereo not given) | -16.4% (inactive) |
| CC(C)(CNC(=O)CNC(=O)C1CCCCC1)N1CCOCC1 | 6.69% (inactive) |
| CCOC(=O)/C(C#N)=C\c1c(C)cc(C)c(COC(C)=O)c1C | -28.3% (inactive) |
| CCOC(=O)c1cnc(COc2ccccc2Cl)[nH]c1=O | -7.4% (inactive) |
| Cc1ccc(N2CCN(c3ccc([N+](=O)[O-])cn3)CC2)c(C)c1 | 5.6% (inactive) |
| Clc1ccc(Cn2ncc3c(NCc4cccnc4)ncnc32)cc1 | 58.7% (active) |
| COc1ccc(-n2ncc3c(N4CCCc5ccccc54)ncnc32)cc1 | 62.1% (active) |
| N#Cc1c(/N=C/N2CCCC2)oc(-c2ccccc2)c1-c1ccccc1 | 51.8% (active) |
| CC(Sc1nncn1C)C(=O)Nc1ccccc1-c1ccccc1 (stereo not given) | -16.4% (inactive) |
| CC(C)(C)NC(=O)c1ccc(Cn2cc(C(F)(F)F)ccc2=O)cc1 | 9.78% (inactive) |
| COc1cccc(OCc2cc(/C=N/NC(=O)c3nc(Cl)c(Cl)c(N)c3Cl)ccc2OC)c1 | 11.1% (inactive) |
| C=CCn1c(COc2ccccc2F)nnc1SCC(=O)N1CC(=O)Nc2ccccc21 | -21.6% (inactive) |
| CCCCC(=O)Nc1ccc2c(c1)C(=O)NC2=O | 10.3% (inactive) |
| CCCCN1C(=O)C(=O)N(CC(=O)Nc2cccc(C(C)=O)c2)C1=O | -16.1% (inactive) |
| COc1ccc(CNc2nnnn2C)cc1 | -13.4% (inactive) |

| SMILES | inhibition |
| --- | --- |
| O=C(CN(c1cc(C(F)(F)F)ccc1Cl)S(=O)(=O)c1ccccc1)NCc1cccnc1 | 0.66% (inactive) |
| CN(C)c1nc(=Nc2cccc(Cl)c2)ss1 | -31.5% (inactive) |
| COc1ccc(OC)c(C(O)c2nc3ccccc3n2C)c1 (stereo not given) | -7.8% (inactive) |
| Clc1nc(NC2CCCC2)nc(N2CCOCC2)n1 | 9.54% (inactive) |
| O=C(C1CCCN(S(=O)(=O)c2ccccc2)C1)N1CCN(c2ccc(F)cc2)CC1 (stereo not given) | 3.28% (inactive) |
| Cc1ccccc1CN(c1ccc(C(=O)NCC2CCCO2)cc1)S(C)(=O)=O (stereo not given) | -8.79% (inactive) |
| CCOc1ccc(NCCC(=O)c2ccc3c(c2)OCO3)cc1 | 9.47% (inactive) |
| COc1cccc(NC(=O)N(C)C[C@@H]2Oc3ncc(Br)cc3C(=O)N([C@@H](C)CO)C[C@H]2C)c1 | -0.54% (inactive) |
| O=C(NC1=CC(=O)c2ccccc2C1=O)c1ccccc1 | 63.7% (active) |
| Cc1nc2cc(NC(=O)CSc3nc4c(C)cccc4cc3C#N)ccc2s1 | 4.28% (inactive) |
| CN1OC[C@@H]2CN(S(=O)(=O)c3cccc(C(F)(F)F)c3)[C@H](c3ccc(-c4cc5ccccc5o4)cc3)C[C@@H]21 | 64.2% (active) |
| CC(C)c1cc(C(=O)O)on1 | -0.05% (inactive) |
| O=C(Cn1c(-c2cscn2)nc2ccccc21)Nc1ccc(Cl)cc1 | 6.66% (inactive) |
| Cc1ccc(NC(=O)C2CC(=O)N(c3ccc4c(c3)OCCO4)C2)cc1S(=O)(=O)N1CCCCCC1 (stereo not given) | 29.1% (inactive) |
| Cc1cc(C(=O)COC(=O)CNC(=O)c2ccc(F)cc2)c(C)n1Cc1ccco1 | 71.1% (active) |
| O=C(O)c1ccc2c(=O)n3c(nc2c1)/C(=C/c1ccc(Cl)c([N+](=O)[O-])c1)CC3 | -0.87% (inactive) |
| c1ccc(Cc2c(-c3ccco3)nc3c4ccccc4ccn23)cc1 | 3.44% (inactive) |
| COc1cc(C(=O)OCC(=O)N(CC(C)C)C2CCS(=O)(=O)C2)ccc1OCC(C)C (stereo not given) | 6.44% (inactive) |
| COc1ccccc1N(C)S(=O)(=O)c1ccc(Cl)c(C(=O)Nc2ccncc2)c1 | -12.4% (inactive) |
| CCN(CC)CCNC(=O)c1ccc(NS(=O)(=O)c2ccc3c(c2)OCCO3)cc1 | 16.6% (inactive) |
| CCc1ccc(C(CNc2nc(C(F)(F)F)nc3ccccc23)N(C)C)cc1 (stereo not given) | 4.28% (inactive) |
